Assay outcomes: PubChem BioAssay, several laboratories
PfHsp40 rescue – rescue of PfHsp40-mediated yeast toxicity | S. cerevisiae expressing PfHsp40, growth rescue, ATP luminescence | growth rescue, % at 12.5 µM | 340,000 tested, 0.68% active; in the data active = growth rescue above about 28%, passing the limit was not always enough;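 note: yeast W303a lacking pdr1 and pdr3 grown in galactose medium; growth measured after three days at 30 °C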
BJeLR lethal – BJeLR cell viability loss | AID 1554 | BJeLR (HRASV12) viability, CellTiter-Glo ATP luminescence, 48 h | 300,000 tested, 0.17% active | inhibition, % (no concentration beside the values); in the data active = inhibition above about 50%
VHR inh abs – blocks human VHR1 dual specificity phosphatase; P51452; recombinant VHR phosphatase, pNPP absorbance; inhibition, % at 13.3 µM; 290,000 tested, 0.52% active; AID 1654; in the data active = inhibition above about 50%
Target sequence (P51452 whole entry, looked up): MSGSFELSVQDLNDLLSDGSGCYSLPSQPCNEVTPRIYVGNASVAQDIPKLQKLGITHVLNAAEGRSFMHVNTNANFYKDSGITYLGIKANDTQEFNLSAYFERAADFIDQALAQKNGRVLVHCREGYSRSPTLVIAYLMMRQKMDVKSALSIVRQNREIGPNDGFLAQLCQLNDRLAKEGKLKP
MazEF act – MazEF (E. coli) toxin RNase activation | P0AE70 | FAM/BHQ RNA-DNA oligo cleavage fluorescence, 5 h | activation, % at 20 µM | 350,000 tested, 0.32% active | AID 504720; in the data active = activation above about 50%
Target sequence (P0AE70 whole entry, looked up): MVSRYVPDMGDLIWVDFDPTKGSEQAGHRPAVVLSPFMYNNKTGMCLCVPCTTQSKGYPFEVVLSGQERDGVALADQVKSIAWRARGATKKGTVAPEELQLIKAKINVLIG
3CLpro inhibitor – SARS-CoV 3CLpro protease inhibition; P0C6X7; recombinant SARS-CoV 3CLpro, quenched FRET peptide cleavage; inhibition, % at 6 µM; 290,000 tested, 0.14% active; AID 1706; in the data active = inhibition above about 12%
Vc quorum ag – induces V. cholerae light production without autoinducers; activation, % at 18.7 µM; AID 588436; V. cholerae BH1578 lux reporter, luminescence, 6 h; 350,000 tested, 0.16% active; in the data active = activation mostly above about 9.7%, no sharp cut-off
Large screens that a line does not name were inactive. Most compounds without a hit are left out; they make up all but 1.7% or so of the library.

COc1ccc(CCNC(=O)c2cc(-c3ccncc3)nc3c(Cl)cccc23)cc1OC	VHR inh abs 53
O=C(NCCc1ccccc1)C(c1cccs1)N(C(=O)CCl)c1ccc(Cl)cc1 (configuration not stated)	BJeLR lethal 117
CC(C)CCOc1cccc(OCC(=O)Nc2ccncc2)c1	PfHsp40 rescue 105
CC1(CC(=O)N/N=C/c2cc3c(cc2Br)OCO3)OCCO1	none
O=c1[nH]c(-c2ccccn2)nc2sc(-c3ccccc3)cc12	PfHsp40 rescue 177 (no result: Vc quorum ag)
CCn1c(O)c(/C=N/N=C/c2ccccc2)c2ccc(C3=NNC(=O)CC3)cc21	MazEF act 747
N#CCc1ccc(C(=O)c2ccccc2F)s1	Vc quorum ag 25
CCNC(=S)Nc1cc(-c2ccc(Cl)cc2)[nH]n1	PfHsp40 rescue 121.8
COc1cc(/C=N/NC(=O)c2ccncc2)ccc1OCc1cnc(Cl)s1	none
Cc1cccc(Nc2nc(N)c([N+](=O)[O-])c(NCc3ccco3)n2)c1	none
CCOC(=O)/C(=C\C=C1/Sc2cc(OCC)c(OCC)cc2N1CC)C(C)=O	MazEF act 272
CCOC(=O)C1=C(Cc2ccc(C)cc2)C(=O)c2ccccc2C1=O	none (no result: PfHsp40 rescue, MazEF act, Vc quorum ag)
NC(=O)c1c(NC(=O)c2ccccc2)sc2c1CCN(Cc1ccccc1)C2	MazEF act 116
Cc1cc(O)c2c(c1)C(=O)C13C(=C2O)C(=O)[C@H]2[C@@H](O)[C@@H]1[C@H]1[C@H](O)[C@@H]3C(=O)C3=C(O)c4c(O)cc(C)cc4C(=O)C312 (some centres not stated)	PfHsp40 rescue 282 (no result: BJeLR lethal, VHR inh abs, 3CLpro inhibitor)
O/N=C/c1ccccc1OCc1ccc(Cl)cc1	PfHsp40 rescue 237
CC(C)NC(=O)C1Cc2c(-c3ccccc3Oc3ccccc3)ccnc2O1 (configuration not stated)	none (no result: PfHsp40 rescue, BJeLR lethal, VHR inh abs, MazEF act, 3CLpro inhibitor)
Cc1c(Cl)cccc1NC(=O)CCN1C(=O)NC(C)(C)C1=O	none (no result: BJeLR lethal, VHR inh abs, 3CLpro inhibitor)
CCOC(=O)C1=C(Cc2ccc(OC)cc2)C(=O)c2ccccc2C1=O	MazEF act 216.9 (no result: BJeLR lethal)
C=CCOc1ccc(C2C(C(=O)c3cccs3)=C(O)C(=O)N2c2nnc(C)s2)cc1 (configuration not stated)	MazEF act 315 (no result: VHR inh abs)
CC1CCCC(C)N1C(=O)c1ccc(CS(=O)(=O)c2ccccc2)cc1 (configuration not stated)	VHR inh abs 53
C[C@H](NC(=O)c1cc2c(cn1)[nH]c1ccccc12)C(=O)O	VHR inh abs 57
CC1CCCCN1CCNC(=O)CN1C(=O)CSc2ccc(S(=O)(=O)N3CCCCC3)cc21 (configuration not stated)	none
Cc1ccc(S(=O)(=O)NCCCCCC(N)=O)cc1	none
COc1ccc(Cc2nnc(NC(=O)C3CC(=O)N(c4ccccc4)C3)s2)cc1OC (configuration not stated)	VHR inh abs 58
CC(=O)Nc1ccc(NC(=O)c2cccc(S(=O)(=O)N(C)C3CCCCC3)c2)cc1	none (no result: BJeLR lethal, VHR inh abs, 3CLpro inhibitor)
Nc1ccn([C@@H]2O[C@H](CNCc3cccc4c3sc3ccccc34)[C@@H](O)[C@H]2O)c(=O)n1	none (no result: PfHsp40 rescue, BJeLR lethal, VHR inh abs, 3CLpro inhibitor)
Cc1cccc(NC(=O)COC(=O)CN2C(=O)C3CCCCC3C2=O)c1C (configuration not stated)	none (no result: PfHsp40 rescue, BJeLR lethal, VHR inh abs, 3CLpro inhibitor)
Cc1ccc(-n2nnnc2SCC(=O)N2CCc3ccccc3C2)cc1	none
CC(=O)c1cnc2nc(SCc3ccccc3C)nn2c1C	none
CC(=O)C1=C(C)N(Cc2ccccc2)C(=O)N[C@H]1c1ccco1	none (no result: 3CLpro inhibitor)
N#CCC(=O)Nc1ccc(C(=O)OCC(=O)NC(=O)NCc2ccco2)cc1	none (no result: BJeLR lethal, VHR inh abs, 3CLpro inhibitor)
O=C(Oc1ccc([N+](=O)[O-])cc1)N1CCC(N2CCCCC2)CC1	none
O=C(CSc1nc2ccccc2s1)N/N=C/c1cc([N+](=O)[O-])ccc1O	PfHsp40 rescue 190
CN(C)CCCn1c2c(c(SCC(=O)Nc3ccc4c(c3)OCCO4)nc1=O)CCCC2	none (no result: PfHsp40 rescue, BJeLR lethal, VHR inh abs, 3CLpro inhibitor)
O=C(Nc1ccc(NC(=O)C2CCCCC2)nc1)c1ccccn1	VHR inh abs 57
[O-][n+]1ccc(C(O)c2ccccc2)cc1 (configuration not stated)	none
CSCC[C@@H](C(=O)Nc1ccc2c(c1)OCCO2)N1Cc2ccccc2C1=O	none (no result: Vc quorum ag)
